# High-throughput results: PubChem, National Center for Advancing Translational Sciences (NCATS)
# ELG1 genotox: inducers of genotoxicity in HEK293T ELG1-luciferase cells. 1.3% of 330,000 active. Potency, µM (series often up to 46 µM), without a hit: at the highest dose activity change, positive = activation, usual class: activators. HEK293T ELG1-luciferase reporter, luminescence, 16 h. AID 504466; further: % of control where 0% means no effect; nearly all actives have a fitted effect of over 60% in size
#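 Cells (2,000/well) expressing the ELG1-luciferase fusion are dosed by pin tool and kept 16 hr at 37 °C, 5% CO2. Signal comes from ONE-Glo luciferase reagent after 30 min at room temperature.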
# SMN2 splice enh: increases expression of the SMN2 splice variant; AID 1458; Potency, µM (doses to about 46.1 µM), without a hit: at the highest dose activity change, positive = activation, most hits filed as activators; HEK293 SMN2-luciferase splicing reporter, luminescence, 30-36 h; 2.8% of 210,000 active; further: % of control where 0% means no effect; nearly all actives have a fitted effect of over 55% in size
#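 HEK293 cells carry an SMN2 […]–luciferase reporter in which exon 7 inclusion puts luciferase in frame. Cells were plated 10-12 h before compound addition, then incubated 30-36 h at 37C. ONE-Glo luminescence was read; sodium butyrate at 4.5 mM final served as control.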
# NPC1 prom act: activators of NPC1 promoter | Huh7 NPC1 promoter luciferase reporter, 24 h | Potency, µM (top dose mostly 9.22 µM), without a hit: at the top dose activation, actives largely listed as activators | 2.4% of 320,000 active | AID 485313; further: % of control where 0% means no effect; nearly all actives have a fitted effect of over 60% in size
#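 Cells: Huh7 expressing luciferase under the NPC1 promoter, 1500/well. Seeded 2 h, compound added, incubated 24 h at 37 °C. Luciferase reagent, 10 min ambient, then luminescence.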
# FLuc counter: firefly luciferase modulation, counter-screen for miR-21 project | purified FLuc, Km substrates, luminescence inhibition | Potency, µM (doses to about 57.5 µM), for the others: top-dose activity change, negative = inhibition, actives largely listed as inhibitors | 6.9% of 360,000 active | AID 588342;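 further: plate controls were vehicle for no effect and reference inhibitor for full effect; nearly all actives have a fitted effect of over 55% in size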
# Target sequence (P08659 whole entry, looked up): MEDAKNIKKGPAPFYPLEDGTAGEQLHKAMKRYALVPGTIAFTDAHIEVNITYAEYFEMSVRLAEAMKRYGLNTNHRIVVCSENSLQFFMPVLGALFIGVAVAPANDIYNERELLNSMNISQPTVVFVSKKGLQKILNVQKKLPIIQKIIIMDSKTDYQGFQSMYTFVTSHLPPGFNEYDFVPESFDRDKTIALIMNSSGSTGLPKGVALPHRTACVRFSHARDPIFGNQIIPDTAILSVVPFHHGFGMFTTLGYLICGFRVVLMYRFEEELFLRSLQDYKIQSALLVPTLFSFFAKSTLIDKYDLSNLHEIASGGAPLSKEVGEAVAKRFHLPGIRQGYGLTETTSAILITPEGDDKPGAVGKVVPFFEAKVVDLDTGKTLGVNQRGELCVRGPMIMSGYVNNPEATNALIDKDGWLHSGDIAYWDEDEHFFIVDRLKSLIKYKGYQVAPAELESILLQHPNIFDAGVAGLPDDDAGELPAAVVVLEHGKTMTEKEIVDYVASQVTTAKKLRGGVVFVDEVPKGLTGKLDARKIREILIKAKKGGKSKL
#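 Biochemical qHTS of compounds, final roughly 60 µM downward over six points, against 10 nM purified firefly luciferase using Km concentrations of substrates (10 uM D-luciferin, 10 uM ATP) in Tris acetate pH 7.5 buffer; luminescence output.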
# Rab9 promoter act: activators of Rab9 promoter. Huh7 Rab9 promoter-luciferase reporter, luminescence, 24 h. Potency, µM (doses to about 9.22 µM), without a hit: top-dose activation, negative = inhibition, most hits filed as activators. 2.8% of 320,000 active; further: % of control where 0% means no effect; nearly all actives have a fitted effect of over 60% in size
#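 Stable Rab9-luc Huh7, 1500 cells/well, 2 h settle; cmpd in DMSO, 24 h, 37 °C/5% CO2; luciferase reagent 10 min RT; luminescence.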
# Active calls of the source: *; ? = inconclusive; . = no result shown. Most compounds without a hit are left out; they make up all but 7.4% or so of the library. The call rests on the fitted dose curve; in most records, active means well fitted curve in the direction sought with a large enough effect; inconclusive means small, poorly fitted or top-dose-only effect, or another doubt; inactive means no such curve, though single readings can be large; an effect the other way counts as inactive or inconclusive. Potency means the concentration at half of the fitted maximal effect.
SMILES,ELG1 genotox,SMN2 splice enh,NPC1 prom act,FLuc counter,Rab9 promoter act
CC1CC1C(=O)OCC(=O)NC(=O)c1ccccc1 (configuration not stated),1%,.,0%,-19%,-1%
Cc1nnc(SCC(=O)c2ccc(Br)cc2)s1,-1%,-8%,10%,17µM*,17%
COc1ccc(CCNC(=O)c2ccc3c(c2)CCN3S(=O)(=O)c2ccccc2)cc1,.,-38%,.,5%,.
COc1ccc(N2CCN(S(=O)(=O)CCNC(=O)c3c(F)cccc3Cl)CC2)cc1,.,.,.,0%,.
CC(C)Sc1nc(SCC(=O)NCc2ccco2)c2c3c(sc2n1)COC(C)(C)C3,?,-1%,7%,9.5µM*,13%
COC(=O)CCn1nnc(-c2ccc(C(C)C)cc2)n1,-5%,-22%,-19%,12µM*,-28%
Nc1nc(-c2cc(-c3ccccc3)no2)cs1,2.1µM*,.,1µM*,3µM*,1µM*
COc1cc(OC)cc(C(=O)Nc2nc3ccccc3[nH]2)c1,?,?,21%,11µM*,?
Cc1ccc(-n2nc3ccc(NC(=O)c4ccc5c(c4)OCO5)cc3n2)cc1,1%,-13%,0%,-1%,7%
Cn1c(SCc2ccccc2Cl)nc2c([nH]c3ccccc32)c1=O,.,.,.,1%,.
O=C(Nc1nc(-c2ccc(Cl)cc2)cs1)C1=COCCO1,7%,.,?,24µM*,16%
Cc1cc(C(=O)CSc2nnc(-c3ccncc3)n2-c2ccccc2)c(C)n1C,-3%,-11%,-2%,-6%,-6%
Cc1cc(=O)oc(C)c1C(=O)OCC(=O)c1ccc2ccccc2c1,1%,-21%,15%,3.4µM*,12%
COc1ccc(-c2cc(C(=O)N3CCCCC3)no2)cc1OC,?,14%,?,?,?
COc1cccc(NC(=O)CSc2nnc(NC(=O)NC3CCCCC3)s2)c1,.,.,.,1.5µM*,.
N/C(=N\OC(=O)/C=C/c1ccccc1Cl)c1ccncc1,6%,1.4µM*,1.3µM*,0.85µM*,0.71µM*
O=C(COC(=O)c1cc(-c2cccs2)nc2ccccc12)c1ccc(F)cc1,.,-9%,.,?,.
O=C(O)C1CCN(C(=O)COc2ccc3c4c(c(=O)oc3c2)CCCC4)CC1,2%,.,0%,-21%,-7%
COc1ccc2c(c1OC)C(=O)OC2Nc1nc(-c2cc3ccccc3oc2=O)cs1 (configuration not stated),?,2.2µM*,0.89µM*,8.5µM*,0.45µM*
COc1ccc(Br)cc1/C=N/NC(=O)C[n+]1ccccc1,1%,.,-1%,-3%,5%
Cc1ccc(-c2nnc(-c3ccc(NC(=O)c4ccco4)cc3)o2)cc1,14%,-3%,7%,-8%,1%
Cc1ccc(C(=O)Nc2nnn(C)n2)cc1,?,?,29%,17µM*,?
COc1ccc(-c2coc3cc(OC4OC(CO)C(O)C(O)C4O)ccc3c2=O)cc1 (configuration not stated),8.2µM*,.,1.6µM*,11µM*,1.6µM*
Clc1nssc1=Nc1ccc(Br)cc1,-6%,-12%,4%,24µM*,-2%
COc1ccc(Nc2ncnc3c2cnn3-c2cccc(C)c2)cc1OC,0%,.,-1%,-1%,-1%
SMILES,ELG1 genotox,SMN2 splice enh,NPC1 prom act,FLuc counter,Rab9 promoter act
O=S(=O)(O)c1cc2oc(-c3ccccc3)nc2c2ccccc12,-4%,.,16%,9.5µM*,22%
CCCCC(=O)Nc1cccc(NC(=O)c2ccc3c(c2)OCO3)c1,0%,?,3%,19µM*,2%
Cc1ccc(-n2ncc3c(N4CCCC4)ncnc32)c(C)c1,-7%,-17%,?,?,?
CCc1cccc(NC(=O)C(Cc2ccccc2)n2cccc2)c1 (configuration not stated),.,-9%,.,-12%,.
COc1ccc(C)cc1Nc1nc(N)c2ccccc2n1,-3%,.,4%,?,0%
O=C(NNC(=O)c1ccco1)c1ccccc1,13%,?,0%,-2%,-3%
Cc1cc(C(=O)Nc2ccccc2C(=O)O)ccc1NC(=O)COc1cccc([N+](=O)[O-])c1,3%,.,-1%,24µM*,-3%
C=CCn1c(C)cc(C(=O)CSc2nc3ccccc3c(=O)[nH]2)c1C,2.9µM*,-38%,?,9.5µM*,0.79µM*
CC(=O)Nc1cnc(NC(=O)c2cccc(F)c2)cc1C,15µM*,11µM*,1.6µM*,30µM*,2.8µM*
Cc1ccc(C(=O)/C=C/c2cc(C#N)n(C)c2C)cc1,9%,.,13%,8.5µM*,14%
CCn1c(CC(=O)Nc2cccc(OC)c2)nnc1SCC(=O)Nc1nccs1,-14%,-4%,1%,-4%,-5%
COc1ccccc1C(CNC(=O)C1COc2ccccc2O1)N1CCCC1 (configuration not stated),0%,.,-11%,-9%,-4%
Cc1ccc(OCC(=O)Nc2cccc(-c3nc4ccccc4s3)c2)cc1,.,.,.,9.5µM*,.
O=C(Nc1ccc(-c2csc(Nc3cccc(C(F)(F)F)c3)n2)cc1)c1ccccc1,-11%,.,0%,-1%,-11%
COc1ccc(NC(=O)c2ccc3c(=O)n4nc(Nc5cc(C)ccc5C)sc4nc3c2)cc1,.,.,.,-1%,.
COc1cccc(/C=N/NC(=O)c2cnn(-c3ccccc3)c2N)c1,-2%,.,?,12µM*,?
N#Cc1c(Cl)nsc1NC(=O)c1ccccc1,-2%,-42%,-15%,15µM*,-23%
Cc1ccc(NC(=O)CN2C(=O)c3ccccc3Sc3ncccc32)c(C)c1,.,.,.,-7%,.
Cc1nnc(NC(=O)C2=COCCO2)s1,?,.,11%,-2%,17%
